# Compound activity: PubChem, National Center for Advancing Translational Sciences (NCATS)
# TDP1 cell noCPT = qHTS for Inhibitors of human tyrosyl-DNA phosphodiesterase 1 (TDP1): qHTS in cells in absence of CPT; DT40 Tdp1-/- hTDP1 cells, no CPT, ATP luminescence, 48 h; Potency, µM (series often up to 46.2 µM), for the others: at the highest dose activity change, negative = growth inhibition, usual class: inhibitors; 15% of 420,000 active; also: potency is read from the fitted curve at half-maximal effect; % is scaled to controls: 0 for no effect and ±100 for the full control effect; nearly all actives have a fitted effect of over 55% in size
#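 Chicken DT40 Tdp1-/- cells complemented with human TDP1, screened without camptothecin (DMSO vehicle only), 400 cells/well. Compounds pin-transferred, cells incubated at 37 °C for at least 48 hr. Growth read as ATP-dependent luminescence (CellTiter-Glo, 30 min at RT).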
# IL1B secr inh = blocks inflammasome-driven IL-1 beta release; THP-1 LPS/ATP IL-1B secretion, AlphaLISA, 16 h; hits give low values; activity change, % at 57.5 µM; 4.7% of 360,000 active; in the data active = activity change below about -50%; inconclusive = mostly about -30% to -49%; also: % is scaled to controls: 0 for no effect and ±100 for the full control effect
#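 THP-1 cells pretreated 1 hr with compounds (up to 57.5 uM final), then stimulated with LPS (250 ng/mL final) plus ATP (1.25 mM final); secreted IL-1B measured by AlphaLISA after 16 hr, decreased signal indicating inhibition.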
# Chronic BCR inh = chronic active BCR signaling inhibition; 0.05% of 340,000 active; ABC-DLBCL IkBa-CBG/CBR reporter, luminescence ratio, 4 h; Potency, µM (titrated, usually from 46.1 µM), for the others: at the top dose activity change, negative = inhibition, usual class: inhibitors; active = well fitted inhibition curve with a large enough effect in the signal ratio, with a control signal flat, not every such curve was filed as active; inconclusive = small, poorly fitted or top-dose-only effect, or effect the other way, or a change in a side signal; the % refers to the signal ratio;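 also: potency is read from the fitted curve at half-maximal effect; plate controls were basal doxycycline-induced cells for no effect and cells given 10 µM MG132 for full effect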
#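 Doxycycline induced both beetle luciferases in TMD8 lymphoma cells; IKK-driven degradation limits the IkappaBalpha-fused green signal, while red luminescence normalises for cell number and nonspecific effects. Compounds tested up to 46 uM, 4 hrs.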
# MCF10A rereplic = DNA re-replication induction in MCF 10a cells. MCF 10A DNA re-replication, Hoechst nuclear intensity, 48 h. Potency, µM (top dose mostly 46.1 µM), without a hit: top-dose activity, positive = re-replication, usual class: activators. 2.9% of 350,000 active; also: potency is read from the fitted curve at half-maximal effect; % of control where 0% means no effect; nearly all actives have a fitted effect of over 50% in size
# DT40 TDP1 CPT = DT40-hTDP1 cell growth loss with CPT; chicken DT40 Tdp1-/-;hTDP1 cells + 20 nM CPT, ATP luminescence, 48 h; Potency, µM (highest dose often 46.2 µM), without a hit: top-dose activity change, negative = growth inhibition, hits mostly inhibitors; 12% of 420,000 active; also: potency is read from the fitted curve at half-maximal effect; % is scaled to controls: 0 for no effect and ±100 for the full control effect; nearly all actives have a fitted effect of over 55% in size
#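 Cell growth measured by CellTiter-Glo luminescence after a minimum 48 h, 37 C compound exposure with 20 nM CPT in Tdp1-knockout DT40 cells stably expressing hTDP1, seeded 400/well; qHTS titration format.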
# SW480 rereplic = inducers of DNA re-replication in SW480 colon cancer cells; AID 624297; SW480 DNA re-replication, Hoechst DNA content imaging, 48 h; Potency, µM (highest dose often 46.1 µM), for the others: at the highest dose re-replication activation, usual class: activators; 1.8% of 340,000 active; also: potency is read from the fitted curve at half-maximal effect; % of control where 0% means no effect; nearly all actives have a fitted effect of over 55% in size
#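 Hoechst fluorescence of nuclei (405 nm excitation, 500-530 nm emission) measured by plate-scanning imager after 48 hr compound exposure at 37 C; re-replication scored as increased number of nuclei with elevated intensity.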
# An asterisk follows results filed as active; i = inactive; ? = inconclusive; nt = no result shown; [ ] = remark or other dose. Shown are actives, neighbours in structure and some others; about 19% of the full set was active somewhere. Unless noted, calls follow the shape of the dose curve; as a rule, active = well fitted curve in the direction sought with a large enough effect; inconclusive = small, poorly fitted or top-dose-only effect, or another doubt; inactive = no such curve, though single readings can be large; an effect the other way counts as inactive or inconclusive.
SMILES,TDP1 cell noCPT,IL1B secr inh,Chronic BCR inh,MCF10A rereplic,DT40 TDP1 CPT,SW480 rereplic
CCOc1ccc(NC(=O)c2c(Nc3ccccc3C)sc(C(=O)c3ccccc3)c2N)cc1,12µM*,nt,?,nt,?,nt
COC(=O)c1ccccc1NC(=O)CN1C(=O)c2ccccc2C1=O,12%,26,nt,-6%,25%,-5%
CSc1ccc(OC2(C)CCN(Cc3ccc(OC(C)C)cc3)C2)cc1 (configuration not stated),?,-10,nt,nt,?,nt
CCN1CCN(c2ccc(S(=O)(=O)N3CCCCC3)cc2NC(=O)/C=C/c2ccc(OC(F)F)cc2)CC1,?,-84*,-16%,?,?,?
C=CCNC(=S)NNC(=O)COc1cccc(Cl)c1,?,15,18µM*,-19%,-21%,?
Cc1ccc(CNCc2cccn2-c2nnc(N3CCCC3)s2)cc1,16µM*,nt,nt,nt,?,nt
CCC(=O)C(C#N)(c1ccc(OC)c(OC)c1)C(C)C (configuration not stated),13%,13,-18%,-2%,-13%,0%
O=C(c1cc(C(F)(F)F)cc(C(F)(F)F)c1)N1CCC2(CC1)CCN(c1ccccn1)CC2,21µM*,nt,nt,nt,21µM*,nt
O=C(NCCCO)/C(=C\c1ccco1)NC(=O)c1ccco1,-1%,-3,9%,-1%,19%,20%
CC(C)(C)C(=O)Nc1cccc(S(=O)(=O)NC2=NCCC2)c1,0%,1,-16%,2%,-25%,-2%
Cc1cc(C(N)=O)nn1-c1c(Cl)cc(Cl)cc1Cl,-15%,16,?,2%,0%,-21%
CN(CC(=O)Nc1ccccc1)CC(=O)Nc1ccc(F)cc1,-14%,-8,-10%,-1%,1%,-3%
CCC(C(=O)NC(=O)NC(C)=O)c1ccccc1 (configuration not stated),-22%,nt,nt,nt,-11%,nt
C(=C\c1ccccc1)/CN1CCN(C(c2ccccc2)c2nnnn2Cc2ccccc2)CC1 (configuration not stated),?,0,nt,nt,29µM*,nt
Nc1ccc(S(=O)C(F)(F)F)cc1 (configuration not stated),7%,0,-3%,9%,0%,4%
CC(=O)c1c(C)[nH]c(C(=O)Nc2ccc(C)c(S(=O)(=O)Nc3ccc(C)cc3C)c2)c1C,?,-4,-20%,12µM*,?,16µM*
COc1ccccc1N1CCN(C(=O)CSc2nc3ccccc3nc2Cc2ccccc2)CC1,23µM*,nt,nt,nt,23µM*,nt
CCOC(=O)C1=C(C)Nc2ccccc2N=C1NC(=O)Cc1ccc(OC)cc1,2%,-5,-8%,-4%,-13%,8%
O[Si](CCCN1CCCCC1)(c1ccc(F)cc1)C1CCCCC1 (configuration not stated),26µM*,?,-20%,-11%,?,2%
Cc1ccc(NC(=O)Cn2nnc(-c3nc(-c4ccncc4)no3)c2N)c(C)c1,13%,nt,nt,nt,3%,nt
CNc1cc(OC)c(C(=O)N[C@H]2CCN(Cc3ccccc3)[C@H]2C)cc1Cl,12µM*,nt,nt,nt,11µM*,nt
NC(=O)c1ccc(NC(=O)CCN=C2NS(=O)(=O)c3ccccc32)cc1,-2%,0,-12%,-1%,-1%,-5%
NCCCN(Cc1ccccc1)c1ccc(Br)cn1,?,nt,nt,nt,11µM*,nt
CCOC(=O)C1CCN(C(=O)Nc2cc(Cl)cc(Cl)c2)CC1,?,8,-4%,?,18µM*,-38%
CN(Cc1c(C(=O)N/N=C/c2cccc(Cl)c2)nnn1-c1nonc1N)c1ccccc1,15%,0,3%,2%,5%,?
SMILES,TDP1 cell noCPT,IL1B secr inh,Chronic BCR inh,MCF10A rereplic,DT40 TDP1 CPT,SW480 rereplic
Cc1ccccc1NS(=O)(=O)c1cccc2nsnc12,-5%,11,?,-21%,0%,3%
CN(CC(=O)Nc1cccc(F)c1)C(=O)CCc1nc2cc(S(=O)(=O)N3CCOCC3)ccc2n1C,-2%,-3,-1%,5%,2%,-6%
O=C1CC/C=C\C[C@@H](CC(=O)N(CCO)Cc2ccccc2)C(=O)N[C@H](Cc2c[nH]c3ccccc23)CO1,?,2,2%,-4%,16µM*,-2%
C/C(=N/NC(=O)c1ccccc1O)c1ccc(N2C(=O)C3CCCCC3C2=O)cc1 (configuration not stated),-5%,23,?,-2%,-19%,-4%
Clc1cccc(CNc2ccn3nc(-c4ccccc4)cc3n2)c1,21µM*,-6,nt,nt,23µM*,nt
O=C(CSc1nnc(-c2c[nH]c3ccccc23)o1)NCC1CCCO1 (configuration not stated),-4%,23,0%,1%,-4%,-7%
COc1ccc(-c2csc(NC(=S)NC(=O)/C=C/c3ccc(C(C)C)cc3)n2)cc1OC,?,-17,?,0%,?,?
NS(=O)(=O)c1ccc(CCNS(=O)(=O)Cc2ccc(Cl)cc2)cc1,-27%,19,-2%,3%,5%,2%
C(=Nc1cccnc1)c1ccc2ccccc2n1,1µM*,nt,nt,nt,0.89µM*,nt
O=C(N/N=C/c1cccc(F)c1)c1c(O)c2ccccc2[nH]c1=O,2.3µM*,18,?,-21%,2.3µM*,-6%
CC(C)(C)c1ccc(S(=O)(=O)N2CCCCC2C(=O)NCc2ccccn2)cc1 (configuration not stated),?,23,20%,0%,23µM*,4%
Cc1ncc(C[n+]2csc(CCOC(=O)CC3C4CC5CC(C4)CC3C5)c2C)c(N)n1 (configuration not stated),-29%,23,-3%,5%,-6%,-1%
Cc1ccc(C)c(NC(=O)c2cnc3sc(N4CCOCC4)nn3c2=O)c1,-13%,nt,nt,nt,-7%,nt
CC1c2cc3c(cc2CCN1C(=O)c1ccc(Br)cc1)OCCCO3 (configuration not stated),7.3µM*,-7,?,-3%,16µM*,-3%
OCCCCNCc1cc(Br)ccc1OCc1ccccc1,?,?,?,4%,?,90%
OCC[C@@H]1C[C@H](O)[C@@H](O)[C@@]2(OCCc3cc(Cl)ccc32)O1,3%,20,nt,nt,-12%,nt
